Most compounds without a hit are left out; they make up all but 10% or so of the library.
GLS inhibitor: inhibitors of human glutaminase (GLS); O94925; GLS enzymatic activity, qHTS titration; Potency, µM (top dose mostly 45.5 µM), for inactives: top-dose activity change, negative = inhibition, usual class: inhibitors; 410,000 tested, 0.21% active; AID 624170; further: on the % scale 0 is the no-effect control and ±100 the full control effect
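hKGA in 45 mM KH2PO4 pH 8.2, 0.02% Tween-20 with pin-transferred compounds; 1 mM L-glutamine (stock) plus glutamate oxidase/HRP/Amplex Red coupling added. Fluorescence read initially and after 30 min at RT.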
BAZ2B inh: blocks human BAZ2B; Q9UIF8; AlphaScreen BAZ2B-H3K14Ac peptide displacement; Potency, µM (titrated, usually from 114 µM), for the others: at the highest dose activity change, negative = inhibition, actives largely listed as inhibitors; 360,000 tested, 4.4% active; AID 504333; further: on the % scale 0 is the no-effect control and ±100 the full control effect; nearly all actives have a fitted effect of over 60% in size
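In this displacement format the biotinylated H3(5-23) peptide acetylated at Lys14 serves as ligand at 50 nM, with BAZ2B at 50 nM in PBS pH 7.4 containing 0.01% Tween-20. Donor and acceptor beads are 10 ug/mL final.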
L3MBTL1 inh: inhibitors of human L3MBTL1. AlphaScreen L3MBTL1–H3K9me1 peptide binding. Potency, µM (top dose mostly 57.1 µM), for the others: top-dose activity, negative = inhibition, actives largely listed as inhibitors. 230,000 tested, 0.66% active; further: on the % scale 0 is the no-effect control and ±100 the full control effect; nearly all actives have a fitted effect of over 60% in size
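L3MBTL1 (50 nM) pre-complexed 30 min with biotinylated H3(1-15)K9me1 peptide (75 nM), then compounds added for 30 min at room temperature; AlphaScreen streptavidin donor/nickel chelate acceptor beads (10 ug/mL final) read after 30 min dark incubation.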
JMJD2A Tudor inh: blocks the human JMJD2A Tudor domain | AlphaScreen JMJD2A-Tudor / H3K4me3 peptide binding | Potency, µM (titrated, usually from 114 µM), for inactives: at the highest dose activity change, negative = inhibition, usual class: inhibitors | 390,000 tested, 4.4% active; further: on the % scale 0 is the no-effect control and ±100 the full control effect; nearly all actives have a fitted effect of over 50% in size
HP1b chromo inh: blocks HP1-beta chromodomain binding to methylated histone tails; P83916; AlphaScreen HP1-beta / biotin-H3K9me3 peptide binding; Potency, µM (doses to about 114 µM), inactives show at the highest dose activity change, negative = inhibition, usual class: inhibitors; 390,000 tested, 0.56% active; further: nearly all actives have a fitted effect of over 70% in size
Target sequence (P83916 whole entry, looked up): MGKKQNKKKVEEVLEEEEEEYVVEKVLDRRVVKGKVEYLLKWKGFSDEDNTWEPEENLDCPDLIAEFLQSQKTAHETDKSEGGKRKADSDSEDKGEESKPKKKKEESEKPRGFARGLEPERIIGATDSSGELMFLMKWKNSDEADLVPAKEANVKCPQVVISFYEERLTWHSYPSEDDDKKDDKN
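AlphaScreen: HP1-beta (50 nM) preformed 30 min with biotin-H3(1-18)K9me3 peptide (50 nM) in PBS pH 7.4, 0.01% Tween-20. Compound added for 30 min at RT, then streptavidin donor/nickel chelate acceptor beads (10 ug/mL) for 30 min.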
G9a inh: blocks human histone lysine methyltransferase G9a; 350,000 tested, 8.8% active; Potency, µM (highest dose often 102 µM), inactives show top-dose activity, negative = inhibition, actives largely listed as inhibitors; G9a H3K9 monomethylation, AlphaScreen, 2 h; AID 504332; Q96KQ7; further: on the % scale 0 is the no-effect control and ±100 the full control effect; nearly all actives have a fitted effect of over 75% in size
Target sequence (Q96KQ7 913-1193 limits assumed): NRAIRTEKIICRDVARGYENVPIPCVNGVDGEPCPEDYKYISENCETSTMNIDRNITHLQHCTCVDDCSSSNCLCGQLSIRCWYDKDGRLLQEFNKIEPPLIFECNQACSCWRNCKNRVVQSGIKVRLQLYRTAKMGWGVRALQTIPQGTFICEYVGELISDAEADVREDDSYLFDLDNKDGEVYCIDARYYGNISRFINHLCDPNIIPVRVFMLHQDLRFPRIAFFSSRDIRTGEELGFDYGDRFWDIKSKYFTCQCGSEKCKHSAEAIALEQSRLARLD
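Quantitative HTS format: methyltransferase activity on a biotin-tagged H3K9 peptide is measured by AlphaScreen, using a rabbit anti-monomethyl-H3K9 antibody with streptavidin donor and anti-IgG acceptor beads. Final levels are 20 nM enzyme, 500 nM peptide, 20 uM SAM; 2 h RT.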
* = called active by the depositor; u = inconclusive; x = no result given; [ ] = another dose, or the depositor's remark. The call rests on the fitted dose curve; in most records, active means well fitted curve in the direction sought with a large enough effect; inconclusive means small, poorly fitted or top-dose-only effect, or another doubt; inactive means no such curve, though single readings can be large; an effect the other way counts as inactive or inconclusive. Potency means the concentration at half of the fitted maximal effect.

SMILES	GLS inhibitor	BAZ2B inh	L3MBTL1 inh	JMJD2A Tudor inh	HP1b chromo inh	G9a inh
COCCn1c(=O)cnc2cnc(N3CCN(C)CC3)nc21	x	x	x	x	x	-1.1%[0.501 µM]
O=C(/C=C/c1ccccc1F)c1cccc([N+](=O)[O-])c1	-8.7%	u	-0.5%	u	-1.8%	28.2µM*
Cc1ccc(NC(=O)C2CCN(c3nc4ccccc4nc3C(F)(F)F)CC2)cc1F	-10.2%	3.9%	x	4.9%	23.5%	-1.1%[59 µM]
CCN1CCN(Cc2c(O)ccc3cc(-c4ccc(OC)cc4)c(=O)oc23)CC1	17.2%	29.5%	x	19.2%	48.5%[57 µM]	-8.8%[59 µM]
Cc1ccc(C(=O)NC(c2ccco2)c2cc(Cl)c3cccnc3c2O)cc1 (stereo not given)	x	x	x	-9.9%	x	x
Cc1ccc(S(=O)(=O)CCC(=O)c2cccc([N+](=O)[O-])c2)cc1	-24.4%	-27.5%	x	28.2µM*	44.7µM*	1.41µM*
O=C(O)CC/C(=N/NC(=O)c1cn(-c2ccccc2)nc1-c1ccccc1)C(=O)O	11.8%	u	0.6%	u	14.5%	35.5µM*
CC1(C)CC(=O)C(C(c2ccccc2F)C2C(=O)CC(C)(C)CC2=O)C(=O)C1	16.4%	-0.8%	3.4%	-10.7%	59.9%	x
CCOC(=O)Cc1ccc(NC(=O)N(Cc2ccc(OC)cc2)C2CCN(C(C)=O)CC2)cc1	-4.9%	-2.1%	x	-16.2%	3.4%	2.5%[59 µM]
Cc1cccc(N2CCN(C(=O)c3cc4c(=O)n(C)c5ccccc5c4n3C)CC2C)c1 (stereo not given)	12.0%	u	x	u	14.1%	44.7µM*
Cc1cc(/C=N/O)c(C)n1-c1ccccc1	18.8%	-33.8%	-8.0%	u	-2.0%	-6.0%[59 µM]
C[C@@H](O)C1NC(=O)[C@H](CCCCN)NC(=O)c2cc([N+](=O)[O-])cc(I)c2NCCC[C@@H](C(N)=O)NC1=O (stereo not given in full)	-1.0%	-31.8%	-0.1%	-24.6%	26.8%	50.1µM*
O=C(NCc1ccccc1Cl)c1cc2c(s1)-c1ccc(Cl)cc1SC2	18.9%	5.6%	x	-6.4%	19.0%	17.0%[59 µM]
COc1ccc(N2CCN(CCCNC(=O)CC3Oc4ccc(C)cc4NC3=O)CC2)cc1 (stereo not given)	33.2%	u	-8.6%	u	-8.6%	35.5µM*
CCN(CC)CCN(C(=O)c1ccc2c(c1)CCCC2)c1nc2ccc(F)cc2s1	6.3%	x	x	-35.2%	15.3%	50.1µM*
COc1ccc(C2C3=C(NCCN=C3c3ccccc3)C(=O)N2c2ccccc2)c(OC)c1 (stereo not given)	-7.7%	x	x	-3.5%	36.2%	11.9%
CCc1ccc(Nc2nnc(SCC(=O)Nc3cccc(S(=O)(=O)NC4=NCCCCC4)c3)s2)cc1	8.7%	-29.9%	-10.1%	-32.1%	9.1%	6.31µM*
C=C1CCN(C(CC(C)C)C(=O)NCc2ccc(Cl)cc2)S(=O)(=O)c2ccccc21 (stereo not given)	x	x	x	-11.0%	40.8%	x
Cc1oc(/C=N/NC(=O)CN(c2ccccc2Br)S(C)(=O)=O)cc1Br	7.7%	u	-7.6%	u	-25.7%	70.8µM*
O=C(COC(=O)c1ccc2ncsc2c1)Nc1ncc(Cl)cc1Cl	u	50.1µM*	u	u	-18.8%	u
COc1cc(C(=O)N(Cc2ccc(N(C)C)cc2)CC2CCCO2)cc(OC)c1OC (stereo not given)	12.9%	79.4µM*	x	-30.2%	4.6%	u
COc1ccc(C(=O)NC(=S)N2CCOCC2)cc1[N+](=O)[O-]	7.3%	-16.0%	x	-4.1%	38.5%	35.5µM*
CC[C@]1(c2cccc(C)c2)C(=O)N(C(=O)OC)N1C(=O)OC	22.1%	-37.0%	-3.5%	-1.4%	49.9%	39.8µM*
O=C(NS(=O)(=O)c1ccccc1Cl)c1ccc[nH]1	x	-8.8%	-17.1%	x	x	79.4µM*
O=C(O)c1ccc(-c2nc(-c3ccc(Cl)cc3Cl)cs2)cc1	10.4%	u	6.2%	-17.4%	14.6%	u
SMILES	GLS inhibitor	BAZ2B inh	L3MBTL1 inh	JMJD2A Tudor inh	HP1b chromo inh	G9a inh
CCN(CCCNC(=O)CN1N=C(c2ccccc2)CCC1=O)c1cccc(C)c1	3.3%	u	x	u	u	14.1µM*
CCOc1ccccc1CNS(=O)(=O)c1ccc2[nH]c(=O)ccc2c1	3.2%	2.0%	x	-10.0%	20.0%[57 µM]	0.9%[59 µM]
COc1cccc(CNc2ccc3[nH]c(=O)[nH]c3c2)c1OCc1ccc(F)cc1	47.5%	44.7µM*	u	39.8µM*	u	u
O=C(Nc1ccccc1F)c1cnccn1	8.0%	5.3%	x	4.8%	14.5%	-33.1%
COC(=O)[C@@]1(Cc2ccc(OC)cc2)[C@H]2c3cc(C(=O)N4CCCC4)n(CCc4ccc(OC)c(Br)c4)c3C[C@H]2CN1C(=O)c1ccccc1	-1.4%	x	x	x	x	x
Cc1ccc(-n2nc(C(=O)N(C)c3ccccc3Cl)c3c4ccccc4n(C)c3c2=O)cc1	-6.4%	x	x	-27.7%	-1.7%	-27.2%[59 µM]
COc1ccc(Cn2c(C(=O)O)c(CNCc3ccccc3F)c3ccc(OC)cc32)cc1	3.6%	u	x	-11.0%	28.2%	-1.6%[59 µM]
COc1ccc(N(CC(C)C)S(=O)(=O)c2nnc(NC(=O)c3cccs3)s2)cc1	3.5%	30.3%	x	31.2%	80.0%	2.1%[59 µM]
O=C(NCC1CCN(c2ccc(S(=O)(=O)N3CCOCC3)cc2)CC1)c1cccc(Cl)c1	14.1%	56.2µM*	x	-16.6%	10.8%	-17.6%
COC(=O)Cn1c(CN2CCc3ccccc3C2)nc2c1c(=O)n(C)c(=O)n2C	-17.2%	12.4%	2.7%	-14.6%	54.7%	50.1µM*
COCCNc1c2c(nc3ccccc13)CCC2	-2.7%	3.2%	-1.0%	-4.1%	8.9%	-10.2%
Cc1cc2oc(=O)cc(CSc3nc(N)cc(N)n3)c2cc1C(C)C	13.9%	31.6µM*	x	-22.3%	1.8%	-22.3%
NC(=O)c1ccc[n+](CC(=O)c2cccc([N+](=O)[O-])c2)c1	-14.1%	1.8%	x	-4.7%	42.9%	-13.3%
CCCN1C(=O)/C(=C/C=C2\N(CC)c3ccccc3C2(C)C)SC1=S	-7.4%	1.78µM*	-16.1%	11.2µM*	10µM*	u
Cc1cc(C)cc(C(=O)NC(CC(N)=O)c2ccc(N3CCN(C)CC3)c([N+](=O)[O-])c2)c1 (stereo not given)	-0.2%	-2.8%	-4.4%	0.0%	41.5%	u
CC(C)Oc1ccc(CNC(=O)Nc2ccc3c(c2)N(C)C(=O)c2ccccc2S3)cc1	-9.0%	-0.4%	x	-5.0%	67.3%	-12.6%[59 µM]
COc1ccc2cc(CCNC(=O)c3ccco3)c(=O)[nH]c2c1	-16.5%	-0.3%	x	-5.9%	38.3%	44.7µM*
Cc1cccc(Nc2nnc(-n3nc(C)cc3C)c3ccccc23)c1	21.4%	39.4%	x	-6.5%	68.5%	43.7%[59 µM]
CCC(c1nnnn1CCOC)N1CCN(C(=O)c2ccco2)CC1 (stereo not given)	0.9%	50.1µM*	10.3%	u	18.8%	x
Cc1cc(=O)oc(C)c1C(=O)Nc1c(C)n(C)n(-c2ccccc2)c1=O	18.8%	-4.2%[57.1 µM]	1.8%	-5.8%	29.7%	1.2%

Source: PubChem
